Measured values reported in the supplement of paper PMC11732987, “Enantioselective OTUD7B fragment discovery through chemoproteomics screening and high-throughput optimisation” (Communications Chemistry, 2025).

Key:
Test in all cases: log2 ratio of Biotin-Ahx-Ub-VS probe labelling (fragment/DMSO); higher = less target engagement (more negative = stronger competition), active = hit call of the paper (q ≤ 0.05, log2 ratio ≤ -1)
Details in all cases: compound concentration: 200 uM; treatment time: 3 h
USP19 = target: T1, USP19 (UniProt O94966)
T1 sequence (whole entry): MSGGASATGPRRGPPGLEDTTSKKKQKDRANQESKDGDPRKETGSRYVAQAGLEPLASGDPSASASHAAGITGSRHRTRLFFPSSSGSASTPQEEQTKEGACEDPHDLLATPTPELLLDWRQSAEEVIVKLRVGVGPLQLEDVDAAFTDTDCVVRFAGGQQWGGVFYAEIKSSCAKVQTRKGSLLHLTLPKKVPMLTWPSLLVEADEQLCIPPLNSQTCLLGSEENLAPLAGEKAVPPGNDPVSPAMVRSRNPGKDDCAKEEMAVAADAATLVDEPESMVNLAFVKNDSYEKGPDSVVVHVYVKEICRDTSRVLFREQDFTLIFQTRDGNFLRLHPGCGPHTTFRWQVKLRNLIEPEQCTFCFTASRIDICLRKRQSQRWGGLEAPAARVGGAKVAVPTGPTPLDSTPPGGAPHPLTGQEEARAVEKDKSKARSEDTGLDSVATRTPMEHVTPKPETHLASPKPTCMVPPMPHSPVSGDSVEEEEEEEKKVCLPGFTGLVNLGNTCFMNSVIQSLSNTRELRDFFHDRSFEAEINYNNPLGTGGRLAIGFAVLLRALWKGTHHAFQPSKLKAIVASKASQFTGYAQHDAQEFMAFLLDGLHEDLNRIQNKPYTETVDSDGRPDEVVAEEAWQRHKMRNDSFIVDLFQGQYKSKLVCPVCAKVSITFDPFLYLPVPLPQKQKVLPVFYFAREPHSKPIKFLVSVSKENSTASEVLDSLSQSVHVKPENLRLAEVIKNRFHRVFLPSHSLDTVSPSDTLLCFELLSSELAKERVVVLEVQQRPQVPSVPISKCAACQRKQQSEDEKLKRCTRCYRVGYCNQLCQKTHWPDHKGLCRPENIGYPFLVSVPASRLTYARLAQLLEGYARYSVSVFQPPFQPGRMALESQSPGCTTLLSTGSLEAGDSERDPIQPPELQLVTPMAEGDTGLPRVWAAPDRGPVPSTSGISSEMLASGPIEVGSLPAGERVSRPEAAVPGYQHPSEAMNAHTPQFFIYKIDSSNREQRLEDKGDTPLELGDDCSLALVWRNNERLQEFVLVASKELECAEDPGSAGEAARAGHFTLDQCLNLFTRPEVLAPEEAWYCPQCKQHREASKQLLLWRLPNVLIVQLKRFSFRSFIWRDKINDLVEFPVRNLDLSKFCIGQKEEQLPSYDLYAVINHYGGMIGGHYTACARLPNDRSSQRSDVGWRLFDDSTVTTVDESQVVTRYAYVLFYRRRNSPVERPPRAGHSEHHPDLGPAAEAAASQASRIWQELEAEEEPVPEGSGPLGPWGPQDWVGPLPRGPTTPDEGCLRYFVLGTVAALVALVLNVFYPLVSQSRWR
Outline: (§1)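 Triplicate samples of HEK293T lysate, 495 µg each, received fragment at 200 µM or vehicle for 3 h, followed by Biotin-Ahx-Ub-VS (0.5 µM final) for 1 h. After NeutrAvidin enrichment of labelled DUBs and LysC/trypsin digestion, peptides were run by diaPASEF LC-MS/MS. The values are average log2 fragment/vehicle ratios from global-median-normalised Spectronaut label-free quantities, tested by unpaired t-test on proteins having ≥2 unique peptides.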

USP22 = target: T2, USP22 (UniProt Q9UPT9)
T2 sequence (whole entry): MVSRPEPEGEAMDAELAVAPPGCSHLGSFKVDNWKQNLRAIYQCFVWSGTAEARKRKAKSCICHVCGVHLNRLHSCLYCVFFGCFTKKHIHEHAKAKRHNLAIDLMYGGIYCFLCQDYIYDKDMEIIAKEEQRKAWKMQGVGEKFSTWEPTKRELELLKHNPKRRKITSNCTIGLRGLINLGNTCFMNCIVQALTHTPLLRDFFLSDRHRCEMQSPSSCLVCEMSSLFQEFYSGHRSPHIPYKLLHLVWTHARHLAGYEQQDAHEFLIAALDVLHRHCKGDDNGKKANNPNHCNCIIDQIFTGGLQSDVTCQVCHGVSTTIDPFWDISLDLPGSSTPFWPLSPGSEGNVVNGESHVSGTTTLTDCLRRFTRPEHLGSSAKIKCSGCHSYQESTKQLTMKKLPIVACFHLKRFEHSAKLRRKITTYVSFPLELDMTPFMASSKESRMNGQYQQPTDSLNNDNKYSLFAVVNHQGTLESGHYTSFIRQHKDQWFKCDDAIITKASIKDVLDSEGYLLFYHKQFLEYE
Outline: as §1

USP24 = USP24 (UniProt Q9UPU5)
Chain of USP24 (Q9UPU5 whole entry): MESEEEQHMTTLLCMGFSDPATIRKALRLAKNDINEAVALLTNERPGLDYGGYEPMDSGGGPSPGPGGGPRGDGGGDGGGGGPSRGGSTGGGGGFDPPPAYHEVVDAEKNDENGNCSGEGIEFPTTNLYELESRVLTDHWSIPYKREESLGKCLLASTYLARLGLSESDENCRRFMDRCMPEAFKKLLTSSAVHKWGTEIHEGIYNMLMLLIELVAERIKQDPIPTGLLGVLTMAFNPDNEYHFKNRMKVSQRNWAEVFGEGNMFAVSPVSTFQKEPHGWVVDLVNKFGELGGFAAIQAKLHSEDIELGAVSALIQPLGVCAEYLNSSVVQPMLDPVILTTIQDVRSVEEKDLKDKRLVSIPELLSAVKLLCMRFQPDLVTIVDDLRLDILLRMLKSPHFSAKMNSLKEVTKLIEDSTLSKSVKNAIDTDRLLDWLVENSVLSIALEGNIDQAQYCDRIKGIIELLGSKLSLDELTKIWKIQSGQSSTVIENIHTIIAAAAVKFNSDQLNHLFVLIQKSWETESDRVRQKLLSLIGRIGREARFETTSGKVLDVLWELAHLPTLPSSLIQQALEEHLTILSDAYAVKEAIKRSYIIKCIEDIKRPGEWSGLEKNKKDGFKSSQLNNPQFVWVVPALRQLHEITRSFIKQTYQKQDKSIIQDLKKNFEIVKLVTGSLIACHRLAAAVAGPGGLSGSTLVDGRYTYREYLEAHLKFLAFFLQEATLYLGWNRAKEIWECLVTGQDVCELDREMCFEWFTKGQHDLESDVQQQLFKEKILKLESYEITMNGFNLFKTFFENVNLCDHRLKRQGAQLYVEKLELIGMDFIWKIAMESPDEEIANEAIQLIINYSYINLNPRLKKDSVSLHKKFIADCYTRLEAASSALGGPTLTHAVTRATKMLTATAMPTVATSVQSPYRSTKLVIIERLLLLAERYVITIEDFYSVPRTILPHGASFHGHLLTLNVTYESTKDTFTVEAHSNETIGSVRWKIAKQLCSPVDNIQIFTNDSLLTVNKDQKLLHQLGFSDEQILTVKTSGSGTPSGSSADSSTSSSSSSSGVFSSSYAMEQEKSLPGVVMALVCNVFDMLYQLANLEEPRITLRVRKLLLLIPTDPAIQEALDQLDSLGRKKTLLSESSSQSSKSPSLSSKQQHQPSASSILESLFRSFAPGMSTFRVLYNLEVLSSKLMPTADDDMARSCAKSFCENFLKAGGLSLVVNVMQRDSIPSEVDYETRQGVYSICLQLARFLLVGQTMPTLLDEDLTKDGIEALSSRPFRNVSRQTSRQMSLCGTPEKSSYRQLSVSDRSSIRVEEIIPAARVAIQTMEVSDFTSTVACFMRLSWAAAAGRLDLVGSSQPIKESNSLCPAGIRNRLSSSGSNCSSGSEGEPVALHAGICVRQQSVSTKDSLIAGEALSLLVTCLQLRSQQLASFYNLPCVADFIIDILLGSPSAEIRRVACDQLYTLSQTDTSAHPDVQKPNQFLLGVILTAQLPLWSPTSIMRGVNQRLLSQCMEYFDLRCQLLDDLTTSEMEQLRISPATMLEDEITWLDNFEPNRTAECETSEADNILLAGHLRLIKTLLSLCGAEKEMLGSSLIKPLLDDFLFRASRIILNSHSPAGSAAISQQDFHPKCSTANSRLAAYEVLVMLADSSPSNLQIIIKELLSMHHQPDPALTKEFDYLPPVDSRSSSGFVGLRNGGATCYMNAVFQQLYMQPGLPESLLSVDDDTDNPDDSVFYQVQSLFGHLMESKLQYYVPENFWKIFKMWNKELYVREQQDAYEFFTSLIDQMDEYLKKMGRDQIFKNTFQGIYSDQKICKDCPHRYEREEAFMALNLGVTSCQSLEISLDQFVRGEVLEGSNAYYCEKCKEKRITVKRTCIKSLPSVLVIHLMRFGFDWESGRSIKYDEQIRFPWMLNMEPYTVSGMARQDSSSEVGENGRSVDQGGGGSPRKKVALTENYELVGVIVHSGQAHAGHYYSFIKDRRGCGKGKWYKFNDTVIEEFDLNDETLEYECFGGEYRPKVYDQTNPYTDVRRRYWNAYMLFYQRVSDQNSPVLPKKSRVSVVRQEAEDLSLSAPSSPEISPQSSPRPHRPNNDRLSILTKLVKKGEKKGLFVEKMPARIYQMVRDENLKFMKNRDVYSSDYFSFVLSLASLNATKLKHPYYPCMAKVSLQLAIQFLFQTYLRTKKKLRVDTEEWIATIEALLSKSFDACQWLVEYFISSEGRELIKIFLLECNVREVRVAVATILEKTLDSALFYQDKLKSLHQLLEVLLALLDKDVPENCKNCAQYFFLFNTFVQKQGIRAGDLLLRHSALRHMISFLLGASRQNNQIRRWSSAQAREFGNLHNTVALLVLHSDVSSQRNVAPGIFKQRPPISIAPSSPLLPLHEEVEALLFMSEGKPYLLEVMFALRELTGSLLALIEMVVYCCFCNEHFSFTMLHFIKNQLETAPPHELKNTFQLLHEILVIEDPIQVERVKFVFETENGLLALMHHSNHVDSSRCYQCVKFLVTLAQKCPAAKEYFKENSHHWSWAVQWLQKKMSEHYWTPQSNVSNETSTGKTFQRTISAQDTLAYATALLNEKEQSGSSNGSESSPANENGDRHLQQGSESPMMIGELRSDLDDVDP
Outline: as §1

USP25 = target: T3, USP25 (UniProt Q9UHP3)
T3 sequence (whole entry): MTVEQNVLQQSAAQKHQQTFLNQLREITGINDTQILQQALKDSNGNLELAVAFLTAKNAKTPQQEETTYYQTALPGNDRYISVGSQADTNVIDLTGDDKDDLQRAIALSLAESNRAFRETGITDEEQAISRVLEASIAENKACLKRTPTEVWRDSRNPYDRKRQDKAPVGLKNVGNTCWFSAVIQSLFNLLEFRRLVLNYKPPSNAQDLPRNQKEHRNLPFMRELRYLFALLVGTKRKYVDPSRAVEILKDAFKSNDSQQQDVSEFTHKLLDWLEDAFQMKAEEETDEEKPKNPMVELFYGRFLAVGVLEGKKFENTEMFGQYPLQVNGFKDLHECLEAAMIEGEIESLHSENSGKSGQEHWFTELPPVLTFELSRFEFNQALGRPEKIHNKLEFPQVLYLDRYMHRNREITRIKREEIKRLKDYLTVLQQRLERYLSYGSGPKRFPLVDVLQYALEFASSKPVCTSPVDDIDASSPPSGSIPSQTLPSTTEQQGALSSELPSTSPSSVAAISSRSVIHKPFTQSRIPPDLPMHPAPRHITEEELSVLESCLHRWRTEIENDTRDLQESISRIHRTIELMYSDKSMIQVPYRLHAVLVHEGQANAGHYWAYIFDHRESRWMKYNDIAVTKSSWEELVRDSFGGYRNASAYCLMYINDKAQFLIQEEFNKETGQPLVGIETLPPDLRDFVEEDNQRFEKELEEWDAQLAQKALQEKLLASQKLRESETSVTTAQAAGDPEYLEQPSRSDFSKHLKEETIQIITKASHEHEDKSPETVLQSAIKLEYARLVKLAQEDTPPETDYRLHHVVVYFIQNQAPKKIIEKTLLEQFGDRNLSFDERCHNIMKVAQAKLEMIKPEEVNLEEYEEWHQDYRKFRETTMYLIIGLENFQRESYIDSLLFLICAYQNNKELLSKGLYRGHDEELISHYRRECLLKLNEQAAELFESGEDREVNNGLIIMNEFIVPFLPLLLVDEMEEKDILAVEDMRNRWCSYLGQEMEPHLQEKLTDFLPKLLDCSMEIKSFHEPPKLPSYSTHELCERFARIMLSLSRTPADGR
Outline: as §1

USP28 = target: T4, USP28 (UniProt Q96RU2)
T4 sequence (whole entry): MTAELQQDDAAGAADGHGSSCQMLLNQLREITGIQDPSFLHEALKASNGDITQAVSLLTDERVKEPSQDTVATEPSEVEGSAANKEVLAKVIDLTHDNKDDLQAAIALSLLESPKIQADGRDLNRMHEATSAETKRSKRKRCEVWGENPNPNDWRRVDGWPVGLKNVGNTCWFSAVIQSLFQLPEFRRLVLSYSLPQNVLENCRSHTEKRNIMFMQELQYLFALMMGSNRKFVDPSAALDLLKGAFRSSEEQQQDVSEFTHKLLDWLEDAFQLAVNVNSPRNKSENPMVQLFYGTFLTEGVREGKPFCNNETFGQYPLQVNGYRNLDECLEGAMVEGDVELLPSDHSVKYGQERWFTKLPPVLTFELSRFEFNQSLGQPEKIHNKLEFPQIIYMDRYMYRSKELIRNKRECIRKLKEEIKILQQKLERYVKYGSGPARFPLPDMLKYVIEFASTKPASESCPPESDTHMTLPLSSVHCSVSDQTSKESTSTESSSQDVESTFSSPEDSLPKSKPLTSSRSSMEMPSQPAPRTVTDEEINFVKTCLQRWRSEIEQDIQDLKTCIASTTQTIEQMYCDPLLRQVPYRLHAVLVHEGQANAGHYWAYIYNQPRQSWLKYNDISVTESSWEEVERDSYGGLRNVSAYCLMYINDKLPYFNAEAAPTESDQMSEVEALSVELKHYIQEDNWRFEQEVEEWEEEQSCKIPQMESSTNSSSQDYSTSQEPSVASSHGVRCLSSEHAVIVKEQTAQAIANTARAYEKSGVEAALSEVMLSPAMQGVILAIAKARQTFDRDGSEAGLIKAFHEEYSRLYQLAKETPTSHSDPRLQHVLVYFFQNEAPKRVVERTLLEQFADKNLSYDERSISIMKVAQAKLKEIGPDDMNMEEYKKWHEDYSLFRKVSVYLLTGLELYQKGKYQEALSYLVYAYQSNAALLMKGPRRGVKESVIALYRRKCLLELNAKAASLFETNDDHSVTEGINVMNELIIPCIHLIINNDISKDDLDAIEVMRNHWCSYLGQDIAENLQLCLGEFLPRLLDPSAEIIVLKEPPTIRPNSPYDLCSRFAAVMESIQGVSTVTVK
Outline: as §1

Measured: log2 ratio of Biotin-Ahx-Ub-VS probe labelling

O=C(CCl)N1CCC(c2ccn[nH]2)C1 (stereo not given)
inactive: USP19 -0.276 | USP22 -0.234 | USP24 -0.326 | USP25 -0.433 | USP28 -0.425
